Myeloid diff 2 = myeloid differentiation induction; ER-HoxA9 myeloid progenitors, lysozyme-GFP differentiation, flow cytometry; calls only at 10 µM; actives 1% (n = 360,000); AID 624256;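 active means normalized GFP-positive differentiation at or above the plate's own cutoff, the solvent-only control mean plus 3 SD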;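 further: cells exposed to compound for four days before flow analysis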
NR3A LBD binder = NR3A (human) ligand-binding domain modulation; NR3A LBD differential scanning fluorimetry, Tm shift; 0% = protein alone, 100% = glycine-bound protein; Tm shift relative to glycine control, % at 25 µM; actives 2.5% (n = 340,000);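 active means melting temperature shift of at least 10% of the positive control shift, at one fixed dose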
FAS-TE inh = FAS thioesterase (human) inhibition; P49327; recombinant FAS-TE, OMFH fluorogenic substrate, fluorescence endpoint; inhibition, % at 15 µM; actives 0.67% (n = 360,000);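 active means compounds whose normalised, plate-corrected inhibition of enzyme fluorescence in the single-dose primary screen is 50% or more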
MPTP block = inhibitors of mitochondrial permeability transition pore | isolated mouse mitochondria, Ca2+ swelling absorbance, 30 min | inhibition, % at 10 µM | actives 1.4% (n = 360,000);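 active means inhibition of 50% or more, scaled per plate between neutral and stimulator controls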
rCAG binder = molecules binding r(CAG) RNA repeats. r(CAG) RNA repeat, TO-PRO-1 dye displacement fluorescence. inhibition, % at 3 µM. actives 1.3% (n = 370,000). AID 651821;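 active means inhibition above the plate cutoff, the mean of all test compounds on that plate plus 3 SD, cut at about 35% in these data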;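 further: higher means more dye released from RNA so lower well fluorescence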
FAS-TE conf = FAS thioesterase (human) inhibition, confirmation; shares compounds with FAS-TE inh; recombinant FAS-TE, OMFH fluorogenic substrate, fluorescence; inhibition, % at 15 µM; actives 45% (n = 2,300);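 active means compounds inhibiting the enzyme by at least 50% at 15 µM in any one of the replicates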
Rh123 counter = mitochondrial membrane potential, counter-screen. isolated mitochondria, Rhodamine 123 fluorescence. actives 78% (n = 5,000). shares compounds with MPTP block. inhibition, % at 10 µM; in the data active means inhibition above about 22%
Each line names hits and unclear results; the compound was inactive in the other large screens (follow-up assays come after a bar, where shown). Only some compounds are listed: those with a hit (about 5.7% of all), similar ones and a draw of the others.

CCC(=O)NC(=S)Nc1ccc(NC(=O)COc2ccc(Cl)c(C)c2)cc1	none
O=C1N[C@@H](Cc2ccccc2)C(=O)N2[C@H]1C[C@]1([C@]34C[C@H]5C(=O)N[C@@H](Cc6ccccc6)C(=O)N5[C@H]3N(S(=O)(=O)c3ccccc3)c3ccccc34)c3ccccc3N(S(=O)(=O)c3ccccc3)[C@H]21	FAS-TE inh 77 | FAS-TE conf inactive
Cc1cc(C)n(C(=O)/C(C#N)=N/Nc2cc(Cl)cc(Cl)c2)n1	FAS-TE inh 52.8, MPTP block 103.0 (no result: rCAG binder) | FAS-TE conf inactive | Rh123 counter 93.6
O=C(Nc1cccnc1)c1ccc(Oc2ccccc2)cc1	none
COc1ccccc1N1CCN(C(=O)C(C)NC(=O)c2cccc([N+](=O)[O-])c2)CC1 (stereo not drawn)	FAS-TE inh 80 | FAS-TE conf 86
O=C(COC(=O)CCC1CCCCC1)Nc1ccc(OC(F)F)cc1	none
CCCCC(=O)Nc1cccc(C(=O)Nc2ccccc2C(=O)O)c1	none
O=C(NCCOc1ccccc1)c1cc(C(=O)NCCOc2ccccc2)cc([N+](=O)[O-])c1	FAS-TE inh 75.3, MPTP block 56.5 | FAS-TE conf 76.6 | Rh123 counter 92.6
CC(=O)Nc1ccc2nc(NC(=O)COc3ccccc3)sc2c1	none
COC(=O)[C@]12C[C@H](CC(=O)NCc3ccc(C)o3)C(=O)N(Cc3ccc4c(c3)OCO4)C1=C[C@H](COCc1ccccc1)O[C@@H]2C	none (no result: Myeloid diff 2, NR3A LBD binder, FAS-TE inh, MPTP block)
O=C(c1ccc(Cl)c([N+](=O)[O-])c1)N1CCN(S(=O)(=O)c2ccc(Cl)cc2)CC1	FAS-TE inh 51 | FAS-TE conf 30
O=C(Nc1cnn(C23CC4CC(CC(C4)C2)C3)c1)c1cnn2c(C(F)(F)F)cc(-c3ccco3)nc12	Myeloid diff 2 inconclusive, FAS-TE inh 61.2 | FAS-TE conf inactive
CC1CCN(S(=O)(=O)c2ccc3c(c2)c(=O)c(C(=O)NCc2ccco2)cn3C)CC1	FAS-TE inh 71 | FAS-TE conf 80
COc1ccc2[nH]c(=O)c(CN(Cc3cccs3)C(=S)Nc3cccc(C)c3)cc2c1	NR3A LBD binder 10.3, FAS-TE inh 72.5 | FAS-TE conf inactive
NC(=O)c1ncn([C@@H]2O[C@H](C(=O)N[C@H](Cc3ccccc3)C(=O)N3CCN(CC(=O)Nc4ccccn4)CC3)[C@@H](O)[C@H]2O)n1	none (no result: Myeloid diff 2, NR3A LBD binder, FAS-TE inh, MPTP block)
O=[N+]([O-])c1ccc(SNc2ccccc2)c([N+](=O)[O-])c1	FAS-TE inh 57.4 | FAS-TE conf 45.4
CC(C)c1ccc(NC(=O)c2snc3ccc(Cl)cc23)cc1	NR3A LBD binder 10.1, FAS-TE inh 58.2, MPTP block 74.2 | FAS-TE conf inactive | Rh123 counter 73.8
O=c1c2ccccc2n(Cc2ccccc2)n1[C@@H](Cc1ccccc1)Cn1cc(C2CCCC2)nn1	none (no result: Myeloid diff 2, NR3A LBD binder, FAS-TE inh, MPTP block)
COc1ccc(C(=O)OCC(=O)NCc2ccc3c(c2)OCO3)cc1[N+](=O)[O-]	FAS-TE inh 50 | FAS-TE conf inactive
Cc1cccc(S(=O)(=O)Nc2nc3ccccc3nc2NCC2CCCO2)c1 (stereo not drawn)	none
COc1ccc(-c2cc3nc(-c4ccccc4)cc(N4CCC5(CC4)OCCO5)n3n2)cc1	Myeloid diff 2 inconclusive, FAS-TE inh 52 | FAS-TE conf inactive
COc1ccc(N2C(=O)N3[C@H](c4ccc(Br)cc4)[C@@H]4C(=O)N(C(C)(C)C)C(=O)[C@@H]4[C@]3(Cc3ccccc3)C2=O)cc1	FAS-TE inh 71 | FAS-TE conf inactive
COC(=O)[C@]1(Cc2ccccc2)N[C@H](c2ccc(-c3ccc(Cl)c(Cl)c3)cc2)[C@@H]2C(=O)N(C)C(=O)[C@@H]21	FAS-TE inh 90 | FAS-TE conf inactive
Cc1cccc(OC(=O)Nc2ccc(C(=O)O)c(O)c2)c1	none (no result: NR3A LBD binder)
Cc1ccc2ccccc2c1NC(=O)c1ccco1	none
O=[N+]([O-])c1ccc(S(=O)(=O)Nc2ccc(-c3ccc(N4CCCC4)nn3)cc2)cc1	none
C=CCN1[C@H](CC(C)C)COc2cc(F)ccc2S1(=O)=O	none (no result: Myeloid diff 2, NR3A LBD binder, FAS-TE inh, MPTP block)
COc1ccccc1C/C(N)=N/OC(=O)c1ccc(C)c([N+](=O)[O-])c1	none
O=C1S/C(=C\c2ccc(O)c([N+](=O)[O-])c2)C(=O)N1Cc1cccc([N+](=O)[O-])c1	FAS-TE inh 78.4, MPTP block 99.8 | FAS-TE conf 51.2 | Rh123 counter 61.0
O=C(Cc1ccc(F)cc1)Nc1nc(-c2ccc(F)c(F)c2)cs1	FAS-TE inh 50.6, MPTP block 58.6 | FAS-TE conf inactive | Rh123 counter 85.6
O=C(Nc1scc(-c2ccccc2)c1C(=O)O)c1ccccc1F	none
CCOC(=O)c1nc(NNC(=O)c2ccc([N+](=O)[O-])cc2)sc1C	FAS-TE inh 52.8, MPTP block 78.3, rCAG binder 36.8 | FAS-TE conf inactive | Rh123 counter 67.4
O=C(C#Cc1ccccc1)Nc1ccc(F)cc1	none
O=C(CCSc1ccccc1Cl)Nc1cccc([N+](=O)[O-])c1	FAS-TE inh 52.4, MPTP block 89.0 | FAS-TE conf inactive | Rh123 counter 84.1
COc1ccc2c(c1)OC[C@H]1[C@H]2N2C(=O)CNC(=O)[C@@]2(C)[C@H]1c1ccccc1	none (no result: Myeloid diff 2, FAS-TE inh, MPTP block)
O=C1OC(c2ccc(Cl)cc2)=C/C1=C/c1cccnc1	none
CCN(C(=O)COC(=O)c1cccc2ccccc12)c1c(N)n(Cc2ccccc2)c(=O)[nH]c1=O	none
Cc1c(Cl)c([N+](=O)[O-])nn1CCCC(=O)Nc1cc(Oc2ccccc2)cc([N+](=O)[O-])c1	NR3A LBD binder 18.2, FAS-TE inh 52.9, MPTP block 85.0 | FAS-TE conf inactive | Rh123 counter 83.5
C/C(=C\c1ccc(C(=O)O)cc1)c1ccc2c(c1)C(C)(C)CCC2(C)C	FAS-TE inh 72.8 | FAS-TE conf inactive
Cc1ccc(C(=O)NCCSCc2ccc(Cl)cc2Cl)cc1[N+](=O)[O-]	FAS-TE inh 51.3, MPTP block 68.4 | FAS-TE conf inactive | Rh123 counter 78.4

Compound activity: PubChem, several laboratories
